Bioassay records deposited in PubChem by National Center for Advancing Translational Sciences (NCATS).
Many of the other results were omitted from the sample, so hits are more common in it than they were.
AmpC inh detg = qHTS Inhibitors of AmpC Beta-Lactamase (assay with detergent); P00811; AmpC hydrolysis of nitrocefin, absorbance 480 nm, 0.01% Triton; Potency, µM (titrated, usually from 114 µM), for the others: top-dose activity change, negative = inhibition, most hits filed as inhibitors; actives 0.041% (n = 370,000); AID 485294, 2010;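 further: potency means the concentration at half of the fitted maximal effect; 0% = no-compound wells and -100% = no-enzyme wells; nearly all actives have a fitted effect of over 25% in size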
Target sequence (P00811 whole entry, looked up): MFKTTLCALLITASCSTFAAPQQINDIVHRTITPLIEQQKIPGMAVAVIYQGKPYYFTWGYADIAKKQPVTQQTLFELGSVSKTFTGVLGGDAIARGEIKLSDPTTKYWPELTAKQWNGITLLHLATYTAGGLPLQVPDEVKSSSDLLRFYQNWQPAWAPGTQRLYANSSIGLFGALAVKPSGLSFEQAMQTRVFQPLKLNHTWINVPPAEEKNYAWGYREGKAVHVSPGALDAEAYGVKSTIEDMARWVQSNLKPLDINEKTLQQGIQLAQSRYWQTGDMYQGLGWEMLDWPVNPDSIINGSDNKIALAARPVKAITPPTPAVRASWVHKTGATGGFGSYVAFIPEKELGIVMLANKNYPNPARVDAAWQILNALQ
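AmpC (5.3 nM in the dispensed reagent) in 20 mM phosphate pH 7.0 with 0.01% (detergent screen) or 0.0001% Triton X-100 was preincubated with compounds for 15 min at room temperature. Nitrocefin was then added from an 800 uM solution, and hydrolysis was followed at 480 nm.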
NS1 function inh = qHTS Assay for Inhibitors of Influenza NS1 Protein Function; actives 0.4% (n = 270,000); Potency, µM (series often up to 46.1 µM), for inactives: top-dose activity, positive = more growth; AID 2326, 2010; calls by dose curve; further: potency means the concentration at half of the fitted maximal effect; actives are rising curves; nearly all actives have a fitted effect of over 50% in size
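S. cerevisiae expressing influenza A NS1, grown in glucose, washed, then diluted 1:100 into pH 6.0 -URA galactose medium with 23 nl compound. Growth recovery read as OD600; NS1-free strain serves as control.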
AmpC no deterg = qHTS Inhibitors of AmpC Beta-Lactamase (assay without detergent). P00811. AmpC nitrocefin hydrolysis, absorbance 480 nm, 0.0001% Triton. Potency, µM (titrated, usually from 57.1 µM), for the others: top-dose activity change, negative = inhibition, most hits filed as inhibitors. actives 0.52% (n = 330,000);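 further: potency means the concentration at half of the fitted maximal effect; plate controls were no compound for no effect and no enzyme for full effect; nearly all actives have a fitted effect of over 20% in size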
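AmpC (5.3 nM in the dispensed reagent) in 20 mM phosphate pH 7.0 with 0.01% (detergent screen) or 0.0001% Triton X-100 was preincubated with compounds for 15 min at room temperature. Nitrocefin was then added from an 800 uM solution, and hydrolysis was followed at 480 nm.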
Cycloheximide cs = Cycloheximide Counterscreen for Small Molecule Inhibitors of Shiga Toxin | cell reporter, cycloheximide protein synthesis inhibition counterscreen | max response, % | actives 12% (n = 300,000); in the data active means max response mostly above about 13%, no sharp cut-off; inactive means mostly below about 14%; further: read at 38.3 µM for the half of the compounds with a filed dose; 0% is about no effect
Shiga toxin inh = A qHTS for Small Molecule Inhibitors of Shiga Toxin. Vero cells, Shiga toxin protein synthesis inhibition reporter. inhibition, % at 38.7 µM. actives 9.2% (n = 290,000); in the data active means inhibition mostly above about 28%, no sharp cut-off; inactive means mostly below about 43%; further: 0% is about no effect
An asterisk follows results filed as active; ? = inconclusive; nt = not tested or not shown; + = active, no number; [ ] = another dose, or the depositor's remark. Unless noted, the call rests on the fitted dose curve; in most records, active means well fitted curve in the direction sought with a large enough effect; inconclusive means small, poorly fitted or top-dose-only effect, or another doubt; inactive means no such curve, though single readings can be large; an effect the other way counts as inactive or inconclusive.

SMILES	AmpC inh detg	NS1 function inh	AmpC no deterg	Cycloheximide cs	Shiga toxin inh
COC(=O)c1ccccc1NC(=O)NC1CCC(C)CC1 (stereo not drawn)	4.5%	0.9%	-12.3%	16.3*	33.7*
C/C(=N/NC(=O)c1ccc2c(c1)OCO2)c1ccc(NC(=O)c2ccc(F)cc2)cc1	-12.0%	10.0%	-19.9%	34.3*	40.1*
CN1CCN(c2ccc(NC(=O)Oc3ccccc3)cc2)CC1	-7.2%	-6.8%	-16.0%	-3.4	-6.1
O=C(/C=C/c1ccccc1)Nc1ccc(CN2CCOCC2)cc1	-14.0%	-1.3%	-25.7%	47.3*	35.2*
Cc1nc(NC(N)=S)sc1C(=O)Nc1ccccc1	1.5%	2.4%	-27.9%	1.0	-1.7
c1ccc(Cc2nnc3sc(-c4ccc5c(c4)OCCO5)nn23)cc1	?	-56.1%	-28.4%	36.0*	55.7
Cc1ccc(S(=O)(=O)N2Cc3ccccc3CC2C(=O)Nc2ccc3c(c2)OCO3)cc1 (stereo not drawn)	-0.5%	-3.8%	-32.3%	30.4*	60.2*
CC(=O)N1CCc2c(sc3c2c(=O)n(-c2ccccc2)c(=O)n3CC(=O)Nc2ccccc2)C1	-1.8%	nt	nt	nt	nt
Cc1ccc2cc(CN(CC3CCCO3)C(=O)Nc3ccccc3F)c3nnnn3c2c1 (stereo not drawn)	2.5%	nt	-4.4%	45.0*	83.6*
CC(C)c1ccc(/C=C/c2ccc(=O)n(C)n2)cc1	?	nt	65.3%	26.6*	92.9*
O=C(c1cccc(Br)c1)c1coc2ccc(O)cc12	-4.9%	nt	-36.3%	nt	nt
COc1cccc(C(=O)N/N=C/c2ccc(OC)c(COc3ccccc3C(N)=O)c2)c1	2.4%	-27.1%	94.1%	57.0*	108.7*
Cc1cc(C)cc(OCC(=O)Nc2ccc(F)cc2)c1	-2.0%	-11.7%	-13.3%	14.5	35.8
Cc1nc(Nc2c(Cl)cccc2Cl)sc1C(=O)Nc1ccccc1	2.5%	?	-29.3%	19.0*	21.3
CC1=C(C(=O)O)N2C(=O)C(NC(=O)c3ccccc3Cl)C2SC1 (stereo not drawn)	70.8µM*	1.3%	-31.0%	-3.1	-1.6
O=C(CCc1nc2ccccc2s1)NCc1ccccc1F	?	nt	-22.1%	19.9	26.8
C/C(=N/NC(=O)c1cnccn1)c1ccncc1	-3.3%	nt	-13.3%	16.8	31.2
c1ccc(-c2nc3ccccc3o2)nc1	-4.9%	-5.0%	-18.4%	42.2*	51.1*
CC(=O)c1ccc(NC(=O)c2cccc(NC(=O)N3CCSc4ncccc43)c2)cc1	19.6%	nt	nt	nt	nt
CCC(C)[C@H](NC(=O)[C@@H]1Cc2ccccc2CN1)C(=O)Nc1ccc2c(c1)OCO2 (stereo partly drawn)	1.2%	-6.0%	26.7%	29.7*	38.5*
COc1cc(/C=C2\SC(=Nc3ccccc3OC)NC2=O)ccc1O	2.6%	-2.9%	-48.7%	16.0*	-1.8
CSc1nnc(CCNS(=O)(=O)c2ccccc2Br)n1C	?	6.6%	-7.7%	15.2	27.8
CC(C)(CCl)C(=O)Nc1ccc(C(F)(F)F)cc1	2.1%	nt	-13.5%	27.9*	25.7
CSc1ccccc1C(=O)NC1CCSc2ccccc21 (stereo not drawn)	?	6.8%	-26.2%	9.2	25.1
COCCn1c(Sc2nc(C)cs2)nc2c1c(=O)[nH]c(=O)n2C	-0.7%	2.7%	0.159µM*	-4.6	19.1
SMILES	AmpC inh detg	NS1 function inh	AmpC no deterg	Cycloheximide cs	Shiga toxin inh
Oc1ccccc1N1CCN(C(=S)NCCc2ccccc2)CC1	1.2%	5.2%	-25.5%	27.2*	31.5*
CCCS(=O)(=O)c1ncc(Cl)c(C(=O)N2CCN(c3ccc(OC)cc3)CC2)n1	10.5%	nt	nt	nt	nt
Cc1c(C(=O)OCC(=O)c2ccc3c(c2)OCCO3)oc2ccccc12	2.6%	-5.4%	-25.4%	36.3*	58.7*
CC(C)CC(=O)Nc1nnc(S(=O)(=O)N(C)Cc2ccco2)s1	0.5%	-4.7%	-31.2%	8.2	-4.7
CC1Sc2ccc(C(=O)OCc3ccccc3Cl)cc2NC1=O (stereo not drawn)	-4.9%	nt	-20.8%	nt	nt
O=C(NCCc1ccccc1)c1noc2c1CCCCC2	-2.7%	-14.5%	-14.9%	34.9*	95.8*
COc1ccccc1N(Cc1ccccc1)S(=O)(=O)c1cccc(C(=O)Nc2ccccn2)c1	-14.3%	-35.0%	-26.3%	25.4*	49.8*
CC(=O)c1ccc(-n2ccc(=O)cc2)cc1	-5.6%	-1.9%	-4.9%	-3.8	3.2
Cc1cc(C)c2nc3nc(C)c(C)cc3c(N)c2c1	?	-5.6%	-20.4%	20.2	69.7*
O=C(CC1CCCCC1)NC1CCCC1	-6.5%	-10.3%	-11.0%	19.0*	26.3
